In the library only some 7.3% were active in any assay of this set; here they are far more common.
FLuc inh-1: Photinus pyralis luciferase inhibition; P08659; purified P. pyralis luciferase, luminescence, biochemical; Potency, µM (highest dose often 115 µM), usual class: inhibitors; 2.5% of 76,000 active; note: nearly all actives have a fitted effect of over 65% in size
Target sequence (P08659 whole entry, looked up): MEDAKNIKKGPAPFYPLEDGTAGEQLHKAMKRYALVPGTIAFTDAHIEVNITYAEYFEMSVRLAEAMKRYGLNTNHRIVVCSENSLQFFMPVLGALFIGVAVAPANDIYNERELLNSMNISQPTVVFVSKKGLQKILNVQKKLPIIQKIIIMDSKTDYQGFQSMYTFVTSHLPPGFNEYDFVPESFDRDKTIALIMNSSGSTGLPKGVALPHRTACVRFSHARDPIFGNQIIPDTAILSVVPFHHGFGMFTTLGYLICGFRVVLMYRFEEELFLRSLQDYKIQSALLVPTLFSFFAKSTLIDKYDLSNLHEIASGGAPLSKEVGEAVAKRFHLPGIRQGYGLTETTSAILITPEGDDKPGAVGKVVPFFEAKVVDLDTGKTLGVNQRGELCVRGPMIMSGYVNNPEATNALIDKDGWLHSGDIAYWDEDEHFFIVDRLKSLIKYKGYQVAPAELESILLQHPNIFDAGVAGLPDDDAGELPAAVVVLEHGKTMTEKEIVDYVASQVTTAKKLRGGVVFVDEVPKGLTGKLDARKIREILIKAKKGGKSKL
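Biochemical qHTS: compound (6-point titration) added to 10uM D-luciferin plus 10uM ATP in Tris acetate pH 7.5 buffer with Mg, Tween-20 and BSA, then purified enzyme at 10nM; light output imaged.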
HEK293 viab: reduces viability of HEK-293 SNCA reporter cells; HEK-293-SNCA-luc viability, GF-AFC fluorescence, 24 h; Potency, µM (highest dose often 57.1 µM), hits mostly cytotoxic; 0.12% of 150,000 active; AID 1671193; note: nearly all actives have a fitted effect of over 30% in size
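Cytotoxicity counterscreen: after 24 h compound treatment of genome-edited SNCA-luciferase HEK-293 cells, live-cell protease substrate GF-AFC read by fluorescence after 30 min; activity scaled between DMSO (0%) and medium-only (-100%), curves Hill-fitted.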
HEK293 tox: cytotoxic compounds in HEK 293 cells; HEK 293 viability, ATP luminescence (CellTiter-Glo), 48-72 h; Potency, µM (series often up to 115 µM), actives largely listed as inhibitors; 6.6% of 94,000 active; AID 1345083; note: nearly all actives have a fitted effect of over 60% in size
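qHTS cytotoxicity; HEK 293, 250 cells/well; compound pinned; 48 or 72 hr, 37 degree Celsius, 5% CO2, 95% humidity; CellTiter-Glo, 10 min RT; luminescence (ATP).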
SNCA expr inh: inhibitors of alpha-synuclein (SNCA) gene expression. HEK-293 SNCA-luciferase knock-in, luminescence, 24 h. 0.17% of 140,000 active. Potency, µM (titrated, usually from 57.2 µM), most hits filed as inhibitors; note: nearly all actives have a fitted effect of over 45% in size
NIH3T3 tox: cytotoxic compounds in NIH 3T3 cells. NIH 3T3 viability, CellTiter-Glo ATP luminescence, 48-72 h. Potency, µM (titrated, usually from 96.7 µM), hits mostly inhibitors. 4.3% of 94,000 active; note: nearly all actives have a fitted effect of over 55% in size
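Cytotoxicity is measured as loss of cellular ATP: NIH 3T3 cells (400/well) are exposed to compound for 48 or 72 hr at 37 °C, then CellTiter-Glo luminescence is imaged after 10 min at room temperature.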
IP6K1 inhibitor: IP6K1 kinase inhibition | Q92551 | AID 1645851 | activity change, % (series mostly up to about 58 µM) | IP6K1 kinase, ADP-Glo luminescence, 2 h; stronger effect = lower value | 0.81% of 140,000 active; in the data active = activity change below about -25%
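ADP-Glo luminescence measures ADP made by human IP6K1 during a 2 h RT reaction with ATP/IP6 (mix at 1.3 mM/130 uM); top library doses 57.5 and 19.1 uM final.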
FLuc SDR no ATP: stabilizes firefly luciferase without ATP. 7.8% of 1,300 active. Potency, µM (highest dose often 32.7 µM), usual class: activators. Purified FLuc-C-HiBiT, Nano-Glo HiBiT luminescence, no ATP. shares compounds with FLuc inh-1; note: nearly all actives have a fitted effect of over 55% in size
FLuc SDR ATP: stabilizes firefly luciferase with ATP present; shares compounds with FLuc inh-1; purified FLuc-C-HiBiT + ATP, HiBiT complementation luminescence; Potency, µM (titrated, usually from 32.7 µM), most hits filed as activators; 8.7% of 1,300 active;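 note: signal reports ligand binding via conformational change of the enzyme rather than luciferase catalysis; nearly all actives have a fitted effect of over 55% in size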
FLuc inh-2: blocks firefly luciferase enzymatic activity | shares compounds with FLuc inh-1 | purified FLuc-C-HiBiT enzyme, luciferin luminescence | Potency, µM (doses to about 32.7 µM), usual class: inhibitors | 42% of 1,300 active; note: nearly all actives have a fitted effect of over 70% in size
Numbers stand for hits; i = inactive; ? = inconclusive; nt = no result given; [ ] = dose if it differs, or a comment. Unless noted, calls come from the whole dose curve; as a rule, active = well fitted curve in the direction sought with a large enough effect; inconclusive = small, poorly fitted or top-dose-only effect, or another doubt; inactive = no such curve, though single readings can be large; an effect the other way counts as inactive or inconclusive.

SMILES	FLuc inh-1	HEK293 viab	HEK293 tox	SNCA expr inh	NIH3T3 tox	IP6K1 inhibitor	FLuc SDR no ATP	FLuc SDR ATP	FLuc inh-2
Cc1cccn2c(=O)c(C(=O)NCCc3ccccc3)cnc12	nt	i	nt	?	nt	i	?	?	7µM
Cn1cc(-c2ccncc2)cc1C(=O)NC1CCN(Cc2ccccc2)CC1	i	i	i	?	i	i	nt	nt	nt
CCCC(=O)Nc1ccc(NC(=O)C2CC(=O)N(CC(C)C)C2)cc1OC (centres undefined)	i	i	i	i	i	i	nt	nt	nt
O=C(Nc1ccccc1)c1nc2c(o1)CCN(Cc1ccccn1)CC2	4µM	i	?	i	?	i	i	?	?
COc1ccc(-c2cc(N3CCCC(NC(=O)c4ccc5c(c4)OCO5)C3)n[nH]2)cc1 (centres undefined)	11µM	i	?	i	?	i	i	i	?
O=C(O)C1(CCc2ccccc2)CCCN(c2ncnc3nc[nH]c23)C1 (centres undefined)	i	i	i	i	i	i	i	i	i
Cc1noc([C@H]2CCN(Cc3scnc3C)C[C@H]2NC(=O)C2CC2)n1	i	i	i	i	?	i	nt	nt	nt
Cc1ccc(C(=O)Nc2ccc(-c3nc4ccccc4s3)c(O)c2)c(C)c1	nt	i	nt	i	nt	i	i	i	i
C=CC(C)(O)CC/C=C(\C)C(=O)O[C@@H]1[C@@H](O)[C@H](OC(C)(C=C)CC/C=C(\C)C(=O)O[C@@H]2O[C@H](CO)[C@@H](O)[C@H](O)[C@H]2O)O[C@H](CO)[C@H]1OC(=O)/C(C)=C/CCC(C)(O)C=C (some centres undefined)	nt	i[12.5 µM]	nt	nt	nt	i	nt	nt	nt
COc1cc(C(=O)N2CCCn3nc(CO)cc3C2)c2ccccc2n1	i	i	i	i	i	i	nt	nt	nt
Cc1c(-c2ccccc2F)[nH]c2ccc(CNC(=O)CCC3=NNC(=O)CC3)cc12	?	i	?	i	?	i	nt	nt	nt
CC(C)NC(=O)C1CCN(C(=O)c2ncn3c2COC(c2ccccc2)C3)CC1 (centres undefined)	3.5µM	i	i	i	i	i	i	4.4µM	3.5µM
COc1ccc(NC(=O)Nc2cccc(-c3cn4cccnc4n3)c2)cc1	nt	i	nt	i	nt	i	nt	nt	nt
CC(C)c1ccc(C2=CC(c3ccc(C(C)C)cc3)n3nnnc3N2)cc1 (centres undefined)	nt	?	nt	i	nt	i	i	i	i
CCn1c(=O)c(C(=O)Nc2ccc(C(C)=O)cc2)nc2ccccc21	nt	i	nt	?	nt	i	?	?	?
COc1ccc(CNC(=O)CN2C(=O)C(c3ccccc3)=NC23CCCC3)cc1OC	i	i[12.5 µM]	?	i	i	i	nt	nt	nt
O=C1c2cnc(-c3cccc(CO)c3)nc2OCCN1c1cccc(C(F)(F)F)c1	11µM	i	?	i	18µM	i	i	i	?
Cc1ccc(NC(=O)c2ccc(-c3ccccc3)s2)cc1	nt	i	nt	i	nt	i	nt	nt	nt
O=C1CN(C(=O)c2ccc(Cl)cc2)CC(O)CN1CCCc1ccccc1 (centres undefined)	nt	nt	?	nt	?	i	nt	nt	nt
Cc1ccc(NC(=O)Nc2cccn3nc(C)nc23)cc1	7.94µM	i	?	i	?	i	?	i	?
COC[C@@H]1CN(c2cnccn2)C[C@H]1C(=O)NCc1c(C)n[nH]c1C	i	i	i	i	i	i	nt	nt	nt
Clc1cccc(-c2nc3ccccc3s2)c1	nt	nt	nt	nt	nt	nt	i	i	8.8µM
Cc1ccc(C2NC(=O)N(CC(=O)Nc3ccccc3)C3=C2C(=O)OC3)cc1 (centres undefined)	i	i	?	i	?	i	nt	nt	nt
Cc1nn(-c2ccccc2)c2c1C(C1CC1)N(CC1CN(C(=O)C(C)(C)C)C1)C2=O (centres undefined)	nt	nt	?	nt	?	i	nt	nt	nt
Cc1cccc(NC(=O)c2ccc(-c3ccccc3)s2)c1	nt	i	nt	i	nt	i	i	i	2.79µM

Bioassay records deposited in PubChem by National Center for Advancing Translational Sciences (NCATS).
